About 83,000 compounds went through this panel and 20% of them were active in at least one assay; those are over-represented in the sample as a whole.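 Cell lines were cultured in 96-well plates, exposed to a single compound concentration, and assessed for percent growth 48 hours later.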 Unmarked numbers belong to inactive results. Active and inactive are the calls of the source.
test system: PC-3 prostate; assay: NCI-60 one-dose screen, 48 h (100 = growth as untreated, 0 = no growth, -100 = all killed); details: 10 µM unless noted
Protocol: Growth inhibition of the PC-3 human tumor cell line is measured as a screen for anti-cancer activity. Cells are grown in 96 well plates and exposed to the test compound for 48 hours. Compounds are tested at a single concentration, which is 10^-5 M for most compounds. The reported endpoint is percent growth (GI% or GIPRCNT), where numbers from 0 - 100% represent growth inhibition, and numbers from -100% - 0 represent cell death. For example, a value of 40 represents 60% growth inhibition. A value of 0 means no net growth occurred over the course of the experiment. A value of -40 indicates 40% of cells at the beginning of the experiment died by the end of the experiment. A value of -100 means all cells are dead at the end of the experiment.
NCI-60 Human Tumor Cell Lines Screen was performed using the standard one-dose NCI protocol, which is described in more detail at https://dtp.cancer.gov/discovery_development/nci-60/default.htm.
Compounds with GIPRCNT values below 10 were considered active. Activity score was based on GIPRCNT using the following formula: […]
Score is 0 for GIPRCNT values of 100 or above, 50 for GIPRCNT values of 0, and 100 for GIPRCNT values of -100.

SMILES	growth
COc1ccccc1C(=O)Nc1cccc(NC(=O)c2ccoc2C)c1	30.5%
CC1(C)CC[C@]2(C(=O)N[C@H](CO)Cc3ccccc3)CC[C@]3(C)C(=CC[C@@H]4[C@@]5(C)CCCNC(C)(C)[C@@H]5CC[C@]43C)[C@@H]2C1	25.7%
O=C1NC(=O)/C(=C/c2c(-c3ccccc3)nc3sc(COc4ccccc4)nn23)S1	111%
CCN1CCN(CCNc2nccc(-c3c(-c4ccc(F)c(OC)c4)nc4sccn34)n2)S1(=O)=O	74.1%
C/C(=N\O)c1ccc(NC(=O)CSc2nnc(-c3cc(-c4ccc(S(C)(=O)=O)cc4)nc4ccccc34)n2-c2ccccc2)cc1	68.5%
C=C1C(=O)O[C@H]2[C@H]1CC/C(COC(=O)CSCSCC(=O)OC/C1=C/CC[C@@]3(C)O[C@H]3[C@H]3OC(=O)C(=C)[C@@H]3CC1)=C\CC[C@@]1(C)O[C@@H]21	0.538% (active)
O=C(NC1CC(F)C1)c1cc2cccnc2n1-c1ccc(Cl)c(Cl)c1 (stereo not given)	89.8%
[2H]C([2H])([2H])Oc1ccc(F)cc1/C=C/C(=O)/C=C(/C=C/c1cc(F)ccc1OC([2H])([2H])[2H])OB(F)F	66.7%
CCOc1c(OC)cc2c(c1O)C(=O)N[C@@H]1[C@@H](O)[C@@H](O)[C@H](O)C[C@@H]21	100%
NC1=Nc2cc(OCCCCN3Cc4ccccc4C3)c(OCC3CC3)cc2C12CCCC2	44.1%
CCO/C=N/C1=C(C#N)C(c2ccc(F)cc2)c2sc3c(F)cccc3c2O1 (stereo not given)	47.9%
O=C(O)/C=C/C(=O)Nc1cccc(Cn2nnc3cc(Cl)c(Cl)cc32)c1	102%
COc1ccc(/C=C/c2ccc3ccccc3n2)c(OC)c1	66.1%
CCCCCCCCCCCCCOC(=O)c1c(C)[nH]c(/C=C2\N=C(c3ccc[nH]3)C=C2OC)c1C	27.6%
O=C(Nc1cc(Cl)ccc1O)c1cccc(Nc2ccnc(C(F)(F)F)c2)c1	28.2%
Cc1ccc(-c2csc(N(C(=O)N3CCN(c4cc5c(cc4F)c(=O)c(C(=O)O)cn5C4CC4)CC3)c3ccccc3)n2)cc1	11.8%
COc1ccc(/C=C2\CN(C(=O)C(Cl)Cl)C/C(=C\c3ccc(OC)cc3)C2=O)cc1	-8.13% (active)
[2H]C([2H])([2H])Oc1ccc(F)cc1/C=C/C(=O)/C=C(O)/C=C/c1cc(F)ccc1OC([2H])([2H])[2H]	93.1%
Cc1nn(-c2cc(NC3CCC(O)CC3)c3c(=O)[nH]c(CCC(F)(F)F)cc3c2)c2c1C(=O)CC(C)(C)C2 (stereo not given)	55.4%
COc1ccc(C[n+]2c3ccccc3n3c4ccc(N)cc4ccc32)c(OC)c1OC	43.3%

SMILES	growth
CCOC(=O)c1c(C)c2c(n1Cc1ccccc1)CSCC2=O	7.17% [100 µM] (active)
Nc1nc(N)c2c(n1)NC(c1ccc(Cl)cc1)C1CCc3ccccc3C1=N2 (stereo not given)	51.6%
CCN1C(=O)N(CC)C2C1NN=c1s/c(=C\c3ccc[nH]3)c(=O)n12 (stereo not given)	19.6%
CN1CCN(c2ccc3nc4c(nc3c2C(F)(F)F)C(=O)c2ncccc2C4=O)CC1	8.01% (active)
Cc1nn(-c2ccccc2)c(N)c1N=C1NC(=O)/C(=C/c2ccc(Br)cc2)S1	74%
Cc1cccc2c1C[C@@]1(C2=O)C(c2ccc(C(C)(C)C)cc2)=NOS1=O (stereo not given in full)	68.8%
COc1ccc2c(c1)/C(=N/c1n[nH]c(=S)s1)C(=O)N2	91.2%
CCOC(=O)c1nn(CC(O)c2ccccc2)c(NC(=O)Nc2cccc(F)c2)c1C (stereo not given)	92.5%
O=C1/C(=C\c2cccc3nccnc23)SC(=S)N1CCc1ccc(O)cc1	84%
CC(C)CCN(CCC(C)C)CC(O)c1cc2c(c3ccccc13)CCCC2 (stereo not given)	66.4%
CS(=O)(=O)c1ccc(NC(=O)c2ccccc2)nc1	93.6%
Nc1nc(N)c2c(n1)NC(c1cccc(Nc3ccnc4cc(C(F)(F)F)ccc34)c1)CC(c1ccc(Br)cc1)=N2 (stereo not given)	36.6%
CC(C)(C)n1cc(-c2ccnc(NCCNS(=O)(=O)c3ccc(O)cc3)c2)c(-c2cccc(O)c2)n1	101%
Cc1ccnc(Nc2ccc([N+](=O)[O-])c(NCCN3CCOCC3)n2)c1	12.2%
COc1ccc(/C=C/C(c2cc(OC)c(OC)c(OC)c2)n2ccnc2)cc1O (stereo not given)	25.3%
COc1ccc(C2=CN3CC=CC3CC2=O)cc1 (stereo not given)	92.1%
Cc1n[nH]c2ccc(Br)cc2c1=O	90.9%
CN1CCN(C(=O)C(C)(C)c2ccc(C(=O)Nc3cn4cc(-c5ccncc5)ccc4n3)cc2)CC1	25.7%
C=C(C)[C@@H]1CC[C@]2(C)[C@H](CC=C3[C@@H]4CC(C)(C)CC[C@]4(CO)CC[C@]32C)[C@@]1(C)CCCN	21.3%
O=C(/C=C/c1ccccc1)c1ccc(Nc2nc(Nc3ccc(F)cc3)nc(Nc3ccc(Cl)cc3)n2)cc1	74.5%

— PubChem BioAssay (NCI)
